Rows were chosen to be rich in hits. Some 1.7% of all compounds tested hit in one or more screens of this group.
Glioma ERSR ind: induces the endoplasmic reticulum stress response in human glioma cells; U87-MG GRP78 promoter luciferase reporter, 16 h; Potency, µM, inactives show at the highest dose activation, most hits filed as activators; hit rate 0.02% among 420,000; further: series mostly up to about 76 µM; % of control where 0% means no effect; nearly all actives have a fitted effect of over 35% in size
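Stably transfected U87-MG glioma cells carrying a GRP78-based luciferase sensor; 16 h compound incubation. Luminescence end-point read 10 min after Bright-Glo addition at room temperature.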
IDH1 R132H inh: human IDH1 R132H inhibition | O75874 | IDH1-R132H enzyme, NADPH consumption, diaphorase/resazurin fluorescence | Potency, µM (highest dose often 76.6 µM), without a hit: top-dose activity change, negative = inhibition, hits mostly inhibitors | hit rate 0.093% among 390,000 | AID 602179; further: on the % scale 0 is the no-effect control and ±100 the full control effect; nearly all actives have a fitted effect of over 65% in size
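IDH1-R132H (0.5 ug/mL dispensed) in pH 7.5 Tris buffer was preincubated 30 min with compound, then given a substrate mix of 0.016 mM NADPH and 2 mM alpha-KG for 80 min at room temperature; remaining NADPH was read by diaphorase/resazurin fluorescence.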
TrxR1 substrate: substrates of rat thioredoxin reductase 1; O89049; hit rate 0.01% among 390,000; AID 588456; Potency, µM (doses to about 114 µM), inactives show top-dose activity change, negative = substrate turnover; purified TrxR1 substrate turnover, NADPH consumption readout; further: on the % scale 0 is the no-effect control and ±100 the full control effect; nearly all actives have a fitted effect of over 50% in size
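Rat TrxR1, dispensed at 90 nM, was prereduced with 400 uM NADPH (final) for 5 min at ~22 deg C, then incubated with compound 15 min before 400 uM selenite. A first-read NADPH fluorescence drop versus no-compound background flagged substrates.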
Anesthetic bind: binds horse apoferritin like a general anesthetic | AID 485281 | P02791 | Potency, µM (doses to about 77.5 µM), inactives show at the highest dose activity change, negative = displacement, hits mostly inhibitors | apoferritin/1-aminoanthracene competitive binding, fluorescence | hit rate 0.074% among 350,000; further: on the % scale 0 is the no-effect control and ±100 the full control effect; nearly all actives have a fitted effect of over 20% in size
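10 uM apoferritin + 50% sat. 1-AMA, PBS; cpd 10 min RT; Ex380/Em535 endpoint; normalized to free probe vs complex; 4-param Hill fit; propofol titration as pos. ctrl.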
rTrxR1 inhibitor: rat TrxR1 inhibition. hit rate 1% among 390,000. recombinant rTrxR1, NADPH fluorescence consumption, selenite substrate. O89049. Potency, µM (titrated, usually from 114 µM), inactives show at the top dose activity change, negative = inhibition, hits mostly inhibitors; further: on the % scale 0 is the no-effect control and ±100 the full control effect; nearly all actives have a fitted effect of over 65% in size
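Rat TrxR1 (90 nM in the dispensed reagent) was pre-reduced with 400 uM NADPH for 5 min at room temperature, then incubated with compound for 15 min. After 400 uM selenite was added, NADPH fluorescence (Ex 340/Em 450 nm) was followed for 8 min.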
ALOX12 inh: ALOX12 (human) lipoxygenase inhibition. P18054. purified 12hLO, xylenol orange hydroperoxide absorbance. Potency, µM (highest dose often 108 µM), for inactives: at the top dose activity change, negative = inhibition, hits mostly inhibitors. hit rate 1.1% among 580,000; further: on the % scale 0 is the no-effect control and ±100 the full control effect
Target sequence (P18054 whole entry, looked up): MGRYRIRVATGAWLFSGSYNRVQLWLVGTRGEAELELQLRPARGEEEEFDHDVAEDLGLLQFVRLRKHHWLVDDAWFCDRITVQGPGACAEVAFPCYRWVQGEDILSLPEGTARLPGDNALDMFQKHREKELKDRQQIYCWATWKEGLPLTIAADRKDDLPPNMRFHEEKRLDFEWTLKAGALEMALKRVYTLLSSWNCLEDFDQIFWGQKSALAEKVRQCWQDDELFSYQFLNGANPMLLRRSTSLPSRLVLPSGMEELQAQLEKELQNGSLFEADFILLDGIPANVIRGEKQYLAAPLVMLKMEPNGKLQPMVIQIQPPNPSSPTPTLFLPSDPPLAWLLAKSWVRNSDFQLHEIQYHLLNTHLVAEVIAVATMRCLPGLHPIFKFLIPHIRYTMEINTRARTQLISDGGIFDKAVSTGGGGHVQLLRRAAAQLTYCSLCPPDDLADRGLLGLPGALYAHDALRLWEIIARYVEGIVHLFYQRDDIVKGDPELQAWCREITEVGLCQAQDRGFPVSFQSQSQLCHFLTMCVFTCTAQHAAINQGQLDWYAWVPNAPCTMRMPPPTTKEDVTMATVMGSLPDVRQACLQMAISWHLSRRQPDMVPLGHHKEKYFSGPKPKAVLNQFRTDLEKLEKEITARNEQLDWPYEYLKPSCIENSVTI
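Hydroperoxide product was detected by ferrous iron/xylenol orange as the 573 to 405 nm absorbance ratio. Arachidonic acid at 40 uM (final) was turned over for 30 min at room temperature by 150 nM human 12hLO, pH 7.0 Hepes buffer, after 15 min compound preincubation.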
Numbers without * were called inactive; [ ] = dose if it differs, or a comment. The call rests on the fitted dose curve; in most records, active means well fitted curve in the direction sought with a large enough effect; inconclusive means small, poorly fitted or top-dose-only effect, or another doubt; inactive means no such curve, though single readings can be large; an effect the other way counts as inactive or inconclusive. Potency means the concentration at half of the fitted maximal effect.

Results for NC(=O)c1ccc(NC(=O)COC(=O)/C=C/c2ccc(Br)o2)cc1 ?
Glioma ERSR ind: -6%; IDH1 R132H inh: 0%; TrxR1 substrate: -5%; rTrxR1 inhibitor: 45µM*; ALOX12 inh: -26%

What do the screens show for `COc1ccc(/C=N/NC(=O)c2cccc(C(=O)N/N=C/c3ccc(OC)cc3)n2)cc1`?
Glioma ERSR ind: -1%; IDH1 R132H inh: -3%; TrxR1 substrate: 46%; Anesthetic bind: -9%; rTrxR1 inhibitor: 50µM*; ALOX12 inh: 7%

How did CN1C(=O)C(CC(=O)NCC2CC2)=C2CCCCC21 (centres undefined) do in these assays?
ALOX12 inh: 18%

How did COc1ccc2ccccc2c1C1CC(=O)N2CN(C3CCCCC3)CSC2=C1C#N (centres undefined) do in these assays?
Glioma ERSR ind: -2%; IDH1 R132H inh: -11%; TrxR1 substrate: 3%[57.1 µM]; Anesthetic bind: -24%; rTrxR1 inhibitor: inconclusive; ALOX12 inh: 18µM*

What do the screens show for `COc1cc2[nH]c(=S)nc(NC3CCCCCC3)c2cc1OC`?
Glioma ERSR ind: -4%; IDH1 R132H inh: -13%; TrxR1 substrate: 8%[57.1 µM]; Anesthetic bind: -12%; rTrxR1 inhibitor: 15%[57.1 µM]; ALOX12 inh: -28%

Results for C/C(=N\OC(=O)c1ccc(C)cc1)c1c(C)nc2cc(C)ccn12 ?
Glioma ERSR ind: -6%; IDH1 R132H inh: 18%; TrxR1 substrate: 11%[57.1 µM]; Anesthetic bind: -5%; rTrxR1 inhibitor: 28µM*; ALOX12 inh: 0%

What do the screens show for `NC(=S)NNc1ccc(Cl)c(Cl)c1`?
Glioma ERSR ind: -5%; IDH1 R132H inh: -8%; TrxR1 substrate: 1%; Anesthetic bind: 2%; rTrxR1 inhibitor: 3%; ALOX12 inh: 16µM*

What do the screens show for `CCCn1c(C)cc(/C=C(\C#N)C(=O)OCC(=O)Nc2ccc(OC)c(Cl)c2)c1C`?
Glioma ERSR ind: 4%; IDH1 R132H inh: 1%; TrxR1 substrate: 13%; Anesthetic bind: 55%; rTrxR1 inhibitor: 79µM*; ALOX12 inh: inconclusive

What do the screens show for `O=C(O)c1cccc(N/N=C/c2cn(-c3ccccc3)nc2-c2cccs2)c1`?
Glioma ERSR ind: -6%; IDH1 R132H inh: -3%; TrxR1 substrate: 10%[57.1 µM]; Anesthetic bind: -23%; rTrxR1 inhibitor: -36%; ALOX12 inh: 45µM*

How did COc1ccccc1N1CCN([C@@H]2[C@H](O)[C@H](CO)O[C@@H]2CNC(=O)c2cccc(F)c2)CC1 do in these assays?
ALOX12 inh: -16%

How did O=C1CO[C@H](c2ccc(NC(=O)C3CCOCC3)cc2)[C@@H](CO)N1 do in these assays?
ALOX12 inh: 37%[176 µM]

How did COC(=O)C(O)(c1ccccc1)C(Nc1ccc(OC)cc1)c1ccc(Br)cc1 (centres undefined) do in these assays?
ALOX12 inh: 4%

What do the screens show for `O=C1NC[C@H]2CN(Cc3ccc(C(F)(F)F)cc3)CCN12`?
ALOX12 inh: 10%[176 µM]

What do the screens show for `CC(C)[C@H](NC(=O)C12CC3CC(CC(C3)C1)C2)C(=O)O`?
ALOX12 inh: 56µM*

What do the screens show for `CCOc1cccc(C2c3c(-c4cc(C)cc(C)c4O)n[nH]c3C(=O)N2Cc2cccnc2)c1` (centres undefined)?
ALOX12 inh: 7%

Results for CN(C)c1cccc(C(=O)NNc2c(Cl)cc(Cl)cc2Cl)c1 ?
ALOX12 inh: 5µM*

What do the screens show for `CCc1c(C(=O)N2CCCN(C)CC2)csc1C`?
Glioma ERSR ind: 3%; IDH1 R132H inh: 4%; TrxR1 substrate: -6%; Anesthetic bind: -7%; rTrxR1 inhibitor: -18%; ALOX12 inh: 0%

What do the screens show for `O=C(CSc1nnc(-c2cccnc2)n1C1CC1)c1cc2cc(Cl)ccc2o1`?
ALOX12 inh: 25µM*

Results for Cc1nc(NCCn2nc(-c3ccccc3)ccc2=O)cc(C2CC(O)C2)n1 (centres undefined) ?
ALOX12 inh: 52%

How did CN(Cc1ccc(-c2ccc(Cl)cc2)o1)C(=O)CSc1nnc(C2CC2)n1Cc1ccco1 do in these assays?
ALOX12 inh: 16µM*

What do the screens show for `Cc1cccc(C)c1N=C1NN=C(c2ccc3c(c2)CC(C)N3S(C)(=O)=O)CS1` (centres undefined)?
ALOX12 inh: 27%

How did Cc1cccc(C(=O)N2C(C(=O)NCC(C)C)COC23CCN(C(=O)c2ccc(F)cc2F)CC3)c1 (centres undefined) do in these assays?
ALOX12 inh: 43%

Results for O=C(Cc1ccc(S(=O)(=O)N2CCOCC2)s1)Nc1ccccc1N1CCCC1 ?
Glioma ERSR ind: -2%; IDH1 R132H inh: 0%; TrxR1 substrate: -2%; Anesthetic bind: 6%; rTrxR1 inhibitor: 11µM*; ALOX12 inh: -1%

What do the screens show for `COc1ccc(C(=O)/C=C/c2ccc(-c3ccc(OC)cc3)o2)cc1`?
ALOX12 inh: 0.32µM*

How did CC(Cn1cccn1)NC(=O)N1CCN(Cc2ccco2)CC1 (centres undefined) do in these assays?
ALOX12 inh: -6%

How did O=C(Oc1c(Cl)cc(Cl)c2cccnc12)c1cccs1 do in these assays?
Glioma ERSR ind: -4%; IDH1 R132H inh: -1%; TrxR1 substrate: -1%[57.1 µM]; Anesthetic bind: inconclusive; rTrxR1 inhibitor: 9%[57.1 µM]; ALOX12 inh: inconclusive

Results for O=C1OC(c2ccccc2)(c2cc(Br)ccc2O)c2ccccc21 (centres undefined) ?
Glioma ERSR ind: -15%; IDH1 R132H inh: inconclusive; TrxR1 substrate: 5%; rTrxR1 inhibitor: 14%; ALOX12 inh: 45µM*

What do the screens show for `Cc1ccn2c(=O)cc(CN3CC[C@@H]4[C@@H](CCC(=O)N4CCC(C)C)C3)nc2c1`?
ALOX12 inh: -10%

What do the screens show for `Nc1nc(Sc2c([N+](=O)[O-])cc(C(F)(F)F)cc2[N+](=O)[O-])n[nH]1`?
Glioma ERSR ind: inconclusive; IDH1 R132H inh: 2%; TrxR1 substrate: 7%[57.1 µM]; Anesthetic bind: 6%; rTrxR1 inhibitor: 16µM*; ALOX12 inh: 123%

Screening results from PubChem BioAssay.
